# High-throughput results as filed in PubChem.
# In the library only some 1.6% were active in any assay of this set; here they are far more common.
# KCNQ2 inh = rat KCNQ2 potassium channel inhibitors, primary screen, cell-based, CHO-K1, FluxOR thallium flux, B-score. Potassium voltage-gated channel subfamily KQT member 2 (Rattus norvegicus), O88943. 20 min; hits give low values. B-score at 10 µM. 1.1% of 310,000 active;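 active = fluorescence ratio B-score at most minus 3 library SDs, with starting brightness B-score within 2 library SDs, cut at about -5.5 in these data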
# Target sequence (O88943 whole entry, looked up): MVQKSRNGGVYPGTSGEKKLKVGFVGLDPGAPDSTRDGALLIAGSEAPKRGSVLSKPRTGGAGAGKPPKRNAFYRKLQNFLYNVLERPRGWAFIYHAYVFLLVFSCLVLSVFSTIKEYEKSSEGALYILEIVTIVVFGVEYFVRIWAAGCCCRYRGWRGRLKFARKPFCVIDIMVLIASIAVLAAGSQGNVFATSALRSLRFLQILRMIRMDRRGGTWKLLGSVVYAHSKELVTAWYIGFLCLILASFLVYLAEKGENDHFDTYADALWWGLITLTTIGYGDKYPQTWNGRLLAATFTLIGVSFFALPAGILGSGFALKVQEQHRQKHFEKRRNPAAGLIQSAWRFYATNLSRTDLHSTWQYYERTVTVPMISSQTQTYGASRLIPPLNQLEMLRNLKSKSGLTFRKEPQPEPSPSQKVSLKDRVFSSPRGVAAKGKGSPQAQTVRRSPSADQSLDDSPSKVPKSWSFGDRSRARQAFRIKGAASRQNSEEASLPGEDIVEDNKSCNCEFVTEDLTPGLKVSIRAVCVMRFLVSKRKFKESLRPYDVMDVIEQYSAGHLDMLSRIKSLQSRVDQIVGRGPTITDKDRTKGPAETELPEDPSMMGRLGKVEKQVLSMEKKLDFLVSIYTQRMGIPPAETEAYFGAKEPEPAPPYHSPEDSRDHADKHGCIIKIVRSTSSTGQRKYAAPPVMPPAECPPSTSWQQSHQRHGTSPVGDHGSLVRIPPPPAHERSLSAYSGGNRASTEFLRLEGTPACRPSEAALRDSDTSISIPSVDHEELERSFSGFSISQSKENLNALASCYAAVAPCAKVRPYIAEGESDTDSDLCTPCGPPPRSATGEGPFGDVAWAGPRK
# KCNQ2 pot = potentiators of rat KCNQ2 potassium channel. Potassium voltage-gated channel subfamily KQT member 2 (Rattus norvegicus), O88943. CHO-K1 KCNQ2, FluxOR thallium flux fluorescence; hits give high values. B-score at 10 µM. 0.54% of 310,000 active;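 active = fluorescence ratio B-score at least 3 SD of library B-scores, with initial fluorescence B-score within 3 of them, cut at about 5.3 in these data; same plate scores as AID 2156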;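 also: B-score of peak minus minimum over baseline fluorescence ratio after K+ and Tl+ stimulus; positive B-score means potentiation of KCNQ2 with more thallium influx and brighter signal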
# Hits are given with their value; i = inactive; nt = no result shown.
SMILES,KCNQ2 inh,KCNQ2 pot
C[C@@H](C(=O)Nc1ccc2ccccc2c1)[C@H]1C[C@]1(C)[C@H](NC(=O)OCc1ccccc1)c1ccccc1,-5.89,i
Cc1ccc(C(=O)NNc2ncnc3c2cnn3C)cc1,i,nt
CCN(Cc1ccccc1)C(=O)c1oc2ccc(C)cc2c1C,-5.8,i
CC(C)C(C)(C#N)NC(=O)CSc1nc2scc(-c3ccc(F)cc3)c2c(=O)n1Cc1ccccc1 (stereo not drawn),i,i
COc1cccc(-n2c(SCC(=O)Nc3sc4c(c3C(N)=O)CCC4)nc3ccccc3c2=O)c1,-6.1,i
Cc1cc(C)c(OCCNCc2ccccc2)c(C)c1,i,nt
Cc1ccc(C(=O)NCC(=O)O)o1,i,i
COc1ccc(N2C(=O)CSC23C(=O)N2CCCc4cccc3c42)cc1 (stereo not drawn),i,i
COc1cc(OC)c(C2CC(=O)N3CN(C)CSC3=C2C#N)cc1OC (stereo not drawn),i,i
O=C(N/N=C/c1cccc([N+](=O)[O-])c1O)c1cccs1,i,6
O=[N+]([O-])c1cccc(/C=C/c2nc3ccc([N+](=O)[O-])cc3[nH]2)c1,-8.1,i
N#Cc1c2n(c3c(N)ncnc13)CCCCC2,i,nt
CC(C)CCNC(=O)NC(=O)COC(=O)/C=C/c1cc(Br)ccc1F,i,i
O=C(CSc1nc2ccccc2c(=O)n1NC(=O)Cc1ccccc1)NCc1ccccc1,i,i
Cc1ccc2c(c1)cc1c(=O)n(CC(=O)NCCCc3ccccc3)nc(C)n12,i,i
c1csc(-c2noc(COc3ccc4c(c3)CCCC4)n2)c1,-6,i
COC(=O)c1sc(NC(=O)C2c3ccccc3Oc3ccccc32)c(C(=O)OC)c1C,i,nt
CC(C)(C)n1nnnc1C(c1ccc(C(F)(F)F)cc1)N(Cc1ccc(F)cc1)Cc1ccco1 (stereo not drawn),-6.5,i
CC[C@H]1CC2CN3CCc4c([nH]c5c([C@H]6C[C@H]7[C@H](CC)CN(C)[C@@H](Cc8c6[nH]c6ccccc86)[C@H]7C(=O)OC)c(OC)ccc45)C(C(=O)OC)(C2)C13,-7.5,i
CC(=O)Nc1ccc(C(=O)N/N=C/c2cc(Br)cc(Br)c2O)cc1,i,nt
O=[N+]([O-])c1ccc(Nc2ccccc2)c2nonc12,i,i
Cc1ccc(NC(=O)CSc2nn(-c3ccc(Cl)cc3)c(=S)s2)cc1S(=O)(=O)N(C)C,-7.1,i
CCC(C)(C)NC(=O)CSc1nc(Cc2ccccc2)nc2ccccc12,-6.3,i
CC(=O)c1cccc(NC(=O)c2ccc(N(Cc3ccccc3)S(C)(=O)=O)cc2)c1,i,i
O=C(CSc1nc2ccccc2c(=O)n1CC1CCCCC1)N1CCOCC1,i,nt
SMILES,KCNQ2 inh,KCNQ2 pot
CN(C)CCCN1c2ccccc2Sc2ccc(C(F)(F)F)cc21,i,nt
O=C(Nc1ccc2c(c1)OCCO2)C1CCCN(S(=O)(=O)c2cccnc2)C1 (stereo not drawn),i,i
COc1ccc(-c2n[nH]c(C)c2-c2cnn(-c3ccccc3)c2)c(O)c1C,i,nt
COc1ccc(Cl)cc1C(=O)Nn1c(-c2cccs2)nc2ccccc2c1=O,i,i
CCc1ccc(C(=O)CSc2n[nH]c(-c3ccncc3)n2)cc1,i,6.27
O=C(NCc1ccccn1)C1CN(S(=O)(=O)c2ccccc2)CCN1S(=O)(=O)c1ccccc1 (stereo not drawn),i,i
Cc1ncc(CN2CCCC(C(=O)Nc3ccc(-c4cccc(F)c4)cc3)C2)n1C (stereo not drawn),-5.7,i
CCCNC(=O)Nc1ccsc1C(=O)OC,i,i
COc1ccc(S(=O)(=O)N(C(=O)c2ccncc2)c2ccc3oc4c(c3c2)CCCC4)cc1,-5.7,i
Cc1ccc2[nH]c(=O)c3cc(C(=O)N(C)C4CCCCC4)sc3c2c1,i,i
CCOC(=O)CSc1nc2sc(C)c(C)c2c(=O)[nH]1,i,i
COc1ccc(CC(=O)Nc2cccc(/C(C)=N/NC(=O)c3cccc([N+](=O)[O-])c3)c2)cc1,-6,i
CC(C)Oc1ccc(CN2CCCC(CO)(Cc3ccccc3)C2)cc1CO (stereo not drawn),i,nt
COc1ccccc1N1CSC2=C(C#N)C(c3ccc(SC)cc3)CC(=O)N2C1 (stereo not drawn),i,nt
COc1ccc([N+](=O)[O-])cc1/C=N/NC(=O)Cc1ccccc1,i,6
Cn1c(CCNC(=O)c2ccco2)nc2cc(NS(=O)(=O)c3ccc(Cl)cc3)ccc21,i,nt
O=C(c1cc(-c2cccc(Cl)c2)nc2ccccc12)N1CCCC1,-8.1,i
CCOc1ccc(CNc2nc3ccccc3n2CCN2CCOCC2)cc1,i,nt
CCN1CCN(Cc2ccc(NC(=O)c3cc(NC(=O)C(=O)c4c[nH]c5ccccc45)cc(OC)c3)cc2C(F)(F)F)CC1,i,nt
CCN=C(NCC)SC1CC(=O)N(c2cccc(OCC)c2)C1=O (stereo not drawn),-6.2,i
COc1ccc2nc(/N=C/c3c(C)[nH]n(-c4ccc(C)cc4C)c3=O)sc2c1,i,20
Cc1cccc(C)c1OCC(O)CN1CCc2ccccc2C1 (stereo not drawn),i,nt
c1ccc(Cc2nn3c(C4COc5ccccc5O4)nnc3s2)cc1 (stereo not drawn),i,nt
CCOc1ccc(CSC(=N)N)cc1,i,i
O=C(O)[C@@H]1CCCC[C@@H]1C(=O)N1CCc2ccccc2C1CN1C(=O)c2ccccc2C1=O (stereo partly drawn),i,nt
SMILES,KCNQ2 inh,KCNQ2 pot
CC(C(=O)NC1CCCC1)N(C(=O)c1ccc(-c2ccccc2)[nH]1)c1ccccc1F (stereo not drawn),-6.5,i
O=c1cc(N2CCCCC2)c(-c2ccccc2)nn1Cc1ccc(Cl)cc1Cl,-7.68,i
CNC(=O)c1ccc(-c2sc3nc(N4CCOCC4)c4c(c3c2N)CC(C)(C)OC4)o1,i,i
Cc1oc(-c2nc3ccccc3n2C)cc1C(=O)c1ccccc1,-6.6,i
CCOc1ccc(C2C(C(=O)c3ccco3)=C(O)C(=O)N2CCCn2ccnc2)cc1OC (stereo not drawn),i,nt
Cc1ccc(CN2CCC(C(=O)Nc3cccc(-c4cccc(F)c4)c3)CC2)o1,i,nt
Cc1ccc(NC(=O)c2cc([N+](=O)[O-])ccc2NCc2cccnc2)cc1,i,nt
O=C(CSc1ncn[nH]1)N1N=C2/C(=C/c3ccccc3)CCCC2C1c1ccccc1 (stereo not drawn),-5.7,i
O=[N+]([O-])c1cccc(-n2cccc2/C=N/Nc2nc(N3CCCCC3)nc(N3CCCCC3)n2)c1,i,nt
CCOC(=O)C1CCCN(C(=O)CCCn2nnnc2CN2CCC(C)CC2)C1 (stereo not drawn),i,nt
S=C(NCc1cccc(Cl)c1)NC1CCCCC1,i,8
COc1ccc2cc(CN(CC3COCCO3)S(=O)(=O)c3ccc(Cl)cc3)c(=O)[nH]c2c1 (stereo not drawn),i,nt
O=C(Cc1ccc(Cl)c(Cl)c1)Nc1ccccc1N1CCOCC1,i,i
CC1(c2nnc(-c3ccc(Cl)cc3)o2)CC(c2cccnc2)=NO1 (stereo not drawn),i,nt
O=C(c1ccc(Cl)c(Cl)c1)N1CCC(=O)N(C(CO)Cc2ccccc2)CC1 (stereo not drawn),i,i
CCn1cnc2sc(C(=O)Nc3ccccc3OC)c(C)c2c1=O,i,nt
OC(c1ccccc1)(C1CCCCC1)C(CN1CCOCC1)c1ccccc1 (stereo not drawn),-5.66,i
COc1ccc(CN(C(=O)CSc2nnc(-c3ccccc3C)o2)c2ccc(F)cc2)cc1,-6.4,i
Cc1cc2nnc(SCC(=O)NCc3ccco3)n2c2ccccc12,i,8.7
CN1C(=O)C(c2ccccc2[N+](=O)[O-])C(=O)c2ccccc21 (stereo not drawn),i,i
